# PubChem BioAssay (Tox21)
# Records with an inconclusive call do not appear. A call without a number means that no potency is given here. The source made the active and inactive calls. The call rests on the fitted dose curve; in most records, active means well fitted cell-killing curve with a large enough effect in the repeat runs; inconclusive means weak or mixed curves, or effect the other way; inactive means flat fitted curve, though single readings scatter.
# Test: qHTS assay to identify small molecule antagonists of the androgen receptor (AR) signaling pathway using the MDA cell line - cell viability counter screen (AID 743041; further: nearly all actives have a fitted effect of over 45% in size)
# Conditions: MDA-kb2 viability, CellTiter-Fluor, 16 h, cells co-treated with R1881 androgen agonist; series mostly up to 70.3 µM
# From the text: National Center for Advancing Translational Sciences [NCATS]
# NIH Chemical Genomics Center [NCGC]
# U.S. Environmental Protection Agency [EPA]
# National Institutes of Environmental Health Sciences [NIEHS]
# National Toxicology Program [NTP]
# U.S. Food and Drug Administration [FDA]
# Androgen receptor (AR), a nuclear hormone receptor, plays a critical role in AR-dependent prostate cancer and other androgen related diseases. Endocrine disrupting chemicals (EDCs) and their interactions with steroid hormone receptors like AR may cause disruption of normal endocrine function as well as interfere with metabolic homeostasis, reproduction, developmental and behavioral functions. To identify the compounds that inhibit AR signaling, MDA-kb2 AR-luc cell line (from ATCC, deposited by Wilson et al.) was used to screen the Tox21 10K compound library. MDA-kb2 AR-luc cell line is human breast carcinoma cell line that was stably transfected with a luciferase reporter gene under control of the MMTV promoter containing response elements for both androgen receptor (AR) and glucocorticoid receptor (GR). The cytotoxicity of the Tox21 compound library against the MDA-kb2 AR-luc cell line was tested in parallel by measuring the cell viability using CellTiter-Fluor assay (Promega, Madison, WI) in the same wells.
# Tox21 Assay Protocol Summary:
# MDA-kb2 AR-luc cells were dispensed at 3,000 cells/4 uL/well of culture medium into white wall/solid-bottom 1536-well plates using a Multidrop Combi (ThermoFisher Scientific, Waltham, MA) dispenser. After the assay plates were incubated at a 37C and 0% CO2 for 5 hr, 23 nL of compounds dissolved in DMSO, positive controls or DMSO only was transferred to the assay plate by a Pintool station (Kalypsys, San Diego, CA), followed by addition of 1 uL of agonist (R1881) in culture medium using a Bioraptr Flying Reagent Dispenser (FRD) workstation (Beckman Coulter, Indianapolis, IN, USA). The plates were incubated at a 37C and 0% CO2 for 16 h. After 15.5 h incubation, 1uL of CellTiter-Fluor reagent (Promega) was added using a Bioraptr FRD to each plate for measuring cytotoxicity. The fluorescence intensity was quantified on a ViewLux plate reader (PerkinElmer, Shelton, CT) following 30 min incubation at 37C and 0% CO2.
# Potency means the concentration at half of the fitted maximal effect.
row,Structure (SMILES),Potency
1,COc1cc(Cl)ccc1Oc1ccc(Cl)cc1Cl,inactive
2,COc1cccc(N(C)C(=S)Oc2ccc3c(c2)CCCC3)n1,inactive
3,Clc1ccc2c(c1)CCc1cccnc1C2=C1CCNCC1,inactive
4,Nc1cc(C(=O)O)c(O)c(S(=O)(=O)O)c1,inactive
5,N=c1ccn2c(n1)O[C@H]1[C@H](O)[C@@H](CO)O[C@H]12,inactive
6,CC(C)(C)OCC1CO1 (stereo not given),inactive
7,Cc1ccc(N=Nc2c(O)c(C(=O)O)cc3ccccc23)c(S(=O)(=O)O)c1,inactive
8,CC1=CC=C(C(C)C)CC1,inactive
9,O=[N+]([O-])c1ccc(NCCO)c(OCCO)c1,54.5 µM (active)
10,C#Cc1cccc(Nc2ncnc3cc(OCCOC)c(OCCOC)cc23)c1,inactive
11,CCOC(=O)COC(=O)c1cc(Oc2ccc(C(F)(F)F)cc2Cl)ccc1[N+](=O)[O-],inactive
12,COc1ccc(C(=O)N2CCN(CC(=O)N3CCOCC3)CC2)cc1,inactive
13,CC(CC=O)c1ccccc1 (stereo not given),inactive
14,COC(C)OC,inactive
15,CCCn1cnc2c1c(=O)n(CCCCC(C)=O)c(=O)n2C,inactive
16,C/C(=C(\CCOP(=O)(O)O)SC(=O)c1ccccc1)N(C=O)Cc1cnc(C)nc1N,inactive
17,CN(C)CCN(Cc1ccccc1)c1ccccn1,inactive
18,COc1ccc(C(=O)Nc2nc3ccccc3c(NCc3ccccc3)c2C#N)cc1,inactive
19,O=C(OCCc1ccccc1)c1ccccc1,inactive
20,COC(=O)c1ccc(I)cc1S(=O)(=O)NC(=O)Nc1nc(C)nc(OC)n1,inactive

row,Structure (SMILES),Potency
1,Cn1c(=O)cc(Oc2ccc(F)cc2F)c2cnc(NCC(C)(C)O)nc21,inactive
2,CCCCCCCC#N,inactive
3,O=C(O)c1ccc(-n2nc(-c3ccccc3O)nc2-c2ccccc2O)cc1,inactive
4,CCC(=O)O[C@]1(C(=O)CCl)[C@@H](C)C[C@H]2[C@@H]3CCC4=CC(=O)C=C[C@]4(C)[C@@]3(F)[C@@H](O)C[C@@]21C,inactive
5,CCCCCCCCCOS(=O)(=O)O,inactive
6,CC1=CCCC(C)(C)C12CCC(C)O2 (stereo not given),inactive
7,CC(=O)OC[C@H]1O[C@@H](n2ncc(=O)[nH]c2=O)[C@H](OC(C)=O)[C@@H]1OC(C)=O,inactive
8,NCC(=O)CCC(=O)O,inactive
9,CCCCC1=NC2(CCCC2)C(=O)N1Cc1ccc(-c2ccccc2-c2nn[nH]n2)cc1,inactive
10,Clc1ccc(Cn2c(CN3CCCC3)nc3ccccc32)cc1,inactive
11,CN(C)C(=O)NC1(c2ccccc2)CCN(CC[C@@]2(c3ccc(F)c(F)c3)CN(C(=O)c3ccccc3)CCO2)CC1,inactive
12,O=C(O)CC(=O)C(=O)O,inactive
13,CC(C)(O)c1ccc(CNC(=O)c2cccnc2Oc2ccc(F)cc2)cc1,inactive
14,O=C(O)C(S)C(S)C(=O)O (stereo not given),inactive
15,C[C@H]1C[C@H]2[C@@H]3CCC4=CC(=O)C=C[C@]4(C)[C@@]3(Cl)[C@@H](O)C[C@]2(C)[C@@]1(O)C(=O)CO,inactive
16,CC(=O)c1cccc([N+](=O)[O-])c1,inactive
17,C=CC(=O)OCCOc1ccccc1,inactive
18,CN(C)CCN(Cc1ccc(Cl)cc1)c1ccccn1,inactive
19,CCCNCC(O)COc1ccccc1C(=O)CCc1ccccc1 (stereo not given),inactive
20,CCCCCCc1ccc(-c2ccc(C#N)cc2)cc1,inactive
